Source: PubChem (National Center for Advancing Translational Sciences (NCATS))
Pf growth 96h = P. falciparum growth inhibition at 96 hours. 320,000 tested, 6.9% active. Potency, µM (titrated, usually from 28.7 µM), hits mostly inhibitors. P. falciparum luciferase reporter growth, 96 h. AID 504834
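Delayed-death screen, second-generation endpoint: infected erythrocytes, 2% hematocrit, 0.05% parasitemia final; 96 hours at 37 C, 5% CO2; luciferase detection reagent; luminescence decrease equals reduced growth.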
AMA1-RON2 inh = AMA1-RON2 (P. falciparum) interaction inhibition. Potency, µM (series often up to 58.2 µM), usual class: inhibitors. AlphaScreen AMA1-biotinylated RON2 peptide binding. 360,000 tested, 0.2% active; further: nearly all actives have a fitted effect of over 45% in size
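AMA1 (3D7) with his tag at 25 nM final met compounds first, then biotinylated RON2 peptide at 25 nM; detection used donor plus acceptor beads, 10 µg/mL apiece, read by AlphaScreen after 30 min at room temperature.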
AmpC no deterg = AmpC beta-lactamase inhibition without detergent. P00811. AmpC nitrocefin hydrolysis, absorbance 480 nm, 0.0001% Triton. Potency, µM (doses to about 57.1 µM), hits mostly inhibitors. 330,000 tested, 0.52% active. AID 485341; further: nearly all actives have a fitted effect of over 20% in size
Target sequence (P00811 whole entry, looked up): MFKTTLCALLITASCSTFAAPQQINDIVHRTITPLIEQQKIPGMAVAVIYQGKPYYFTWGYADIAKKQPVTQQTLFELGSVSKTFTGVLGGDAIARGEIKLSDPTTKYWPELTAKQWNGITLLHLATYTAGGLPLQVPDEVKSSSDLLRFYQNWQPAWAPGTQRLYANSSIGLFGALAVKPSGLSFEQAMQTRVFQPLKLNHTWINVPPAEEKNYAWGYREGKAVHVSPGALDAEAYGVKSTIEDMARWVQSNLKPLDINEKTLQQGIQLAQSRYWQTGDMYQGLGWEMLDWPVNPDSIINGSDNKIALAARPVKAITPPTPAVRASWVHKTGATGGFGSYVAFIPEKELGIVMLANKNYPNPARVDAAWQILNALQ
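AmpC (5.3 nM in the dispensed reagent) in 20 mM phosphate pH 7.0 with 0.01% (detergent screen) or 0.0001% Triton X-100 was preincubated with compounds for 15 min at room temperature. Nitrocefin was then added from an 800 uM solution, and hydrolysis was followed at 480 nm.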
HCV inhibitor = HCV inhibition | Huh7.5.1 HCVcc-Cre infection, luciferase reporter, 44 h | Potency, µM (titrated, usually from 41.8 µM), hits mostly inhibitors | 340,000 tested, 3.4% active | AID 651820
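Reporter virus HCVcc-Cre (~0.5 moi) infects cells exposed to compound; seeding density 1,000 cells/well with 4 h settling beforehand. Luminescence, 15 sec read, taken 44 h post-infection following a 15 min RT substrate incubation.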
Pf growth 48h = inhibits P. falciparum growth in the first generation, 48 h; P. falciparum luciferase growth in erythrocytes, 48 h; Potency, µM (highest dose often 28.7 µM), actives largely listed as inhibitors; 310,000 tested, 5.9% active; AID 504832
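Firefly luciferase activity from engineered P. falciparum reports growth; inhibitors lower the luminescent signal. Cultures contained 2% hematocrit erythrocytes at 0.1% final parasitemia.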
AmpC detergent = blocks E. coli AmpC beta-lactamase in detergent assay; AID 485294; Potency, µM (titrated, usually from 114 µM), most hits filed as inhibitors; AmpC hydrolysis of nitrocefin, absorbance 480 nm, 0.01% Triton; 370,000 tested, 0.041% active; further: nearly all actives have a fitted effect of over 25% in size
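AmpC (5.3 nM in the dispensed reagent) in 20 mM phosphate pH 7.0 with 0.01% (detergent screen) or 0.0001% Triton X-100 was preincubated with compounds for 15 min at room temperature. Nitrocefin was then added from an 800 uM solution, and hydrolysis was followed at 480 nm.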
Numbers stand for hits; - = inactive; ? = inconclusive; . = not tested or not shown; [ ] = remark or other dose. Sampled rows, rich in hits. Any-hit rate of the full collection: about 11%. The call rests on the fitted dose curve; in most records, active means well fitted curve in the direction sought with a large enough effect; inconclusive means small, poorly fitted or top-dose-only effect, or another doubt; inactive means no such curve, though single readings can be large; an effect the other way counts as inactive or inconclusive.

SMILES	Pf growth 96h	AMA1-RON2 inh	AmpC no deterg	HCV inhibitor	Pf growth 48h	AmpC detergent
CCC(c1nnnn1CCc1ccccc1)N1CCN(C(=O)c2ccco2)CC1 (centres undefined)	9.3µM	-	-	-	-	-
Cc1cc(C)c(NC(=O)CNC(=O)Cc2sc(C)nc2-c2ccc(F)cc2)c(C)c1	?	-	-	?	13.1µM	-
COc1ccc2cc3cc(C(=O)Nc4cc(OC)c(OC)c(OC)c4)oc3nc2c1	?	-	-	?	.	-
O=C(/C=C/c1cccs1)N1CCC2(CC1)Oc1ccc(F)cc1C(=O)C21CC(c2ccc(Cl)cc2)=NO1 (centres undefined)	1.9µM	-	-	-	9.3µM	-
O=S(=O)(NCCc1nnc2ccc(SCc3ccccc3Cl)nn12)c1ccccc1	.	.	.	.	.	-
O=C(Nc1c(C(=O)c2ccc(F)cc2)oc2ccccc12)c1cc(-c2ccccc2)on1	.	.	.	.	.	-
O=C1CC(C(=O)N(CC2CCCO2)C(C(=O)NC2CCCCC2)c2ccncc2)CS1 (centres undefined)	-	-	-	-	-	-
Cc1ccc2c(c1)N(C(=O)N1CCC(C(=O)NC3CCCCCC3)CC1)CCO2	.	.	.	.	.	-
N#CCN1CCN(CC(=O)c2ccc(Br)cc2)CC1	?	-	-	-	-	-
Cc1ccccc1-c1noc(-c2ccccc2OCC(=O)Nc2cccc([N+](=O)[O-])c2)n1	.	.	.	.	.	-
O=C(N/N=C\c1ccc(CNS(=O)(=O)c2ccccc2)o1)C(=O)Nc1ccc(F)cc1	-	-	-	-	-	?
N#CCCN1CCN(S(=O)(=O)c2ccc(S(=O)(=O)N3CCOCC3)cc2)CC1	-	-	-	-	-	?
COc1cccc(NC(=O)c2cc(-c3ccncc3)nc3c(C)cc(C)cc23)c1	?	-	-	10µM	?	-
CCN1CCc2c(C#N)c(N3CCCCC3)nc(NCc3ccccc3)c2C1	2.6µM	-	.	-	?	-
Cc1c(C#N)c(SCC(N)=O)nc2c1CCCC2	9.28µM	-	-	-	-	?
Cc1c(C(=O)c2ccc(F)cc2)c2ccccn2c1CCc1ccccn1	4.1µM	-	-	?	-	-
N#Cc1cccc(-c2csc(N3CCC(C(N)=O)CC3)n2)c1	-	.	.	.	-	.
O=C1C(NS(=O)(=O)c2cccs2)=C(N2CCN(c3cccc(C(F)(F)F)c3)CC2)C(=O)c2ccccc21	.	10µM	-	?	?	-
O=C(NCC(O)c1ccccc1)c1ccc(Cl)c(S(=O)(=O)N2CCCC2)c1 (centres undefined)	?	-	-	?	9.28µM	-
COc1ccc(N2CCN(Cc3nc4c(c(=O)n(C)c(=O)n4C)n3C(C)C)CC2)cc1	.	.	.	.	.	-
CC(C)CN1CC(=O)N2C(c3ccccc3)c3[nH]c4ccccc4c3C[C@H]2C1=O (some centres undefined)	?	-	-	-	12µM	-
O=C(NC1CCCCCCC1)c1ccc2c(c1)N(Cc1ccc(F)cc1)C(=O)CS2=O (centres undefined)	?	-	-	-	12µM	-
COC(=O)C1=CN(Cc2ccc(OC)c(OC)c2)C=C(C(=O)OC)C1c1cccc(F)c1	10.4µM	-	-	?	9.28µM	-
CC(C)(C)c1ccc(C(=O)OCCN2CCCCC2)cc1	5.86µM	-	-	-	-	-
COc1cccc(NC(=O)CSc2nnc(-c3cc(C)n(-c4ccccc4)c3C)o2)c1	10µM	-	-	-	-	-
SMILES	Pf growth 96h	AMA1-RON2 inh	AmpC no deterg	HCV inhibitor	Pf growth 48h	AmpC detergent
CCOc1cc(Br)cc(C2NC(=O)c3c(sc4c3CCN(C)C4)N2)c1O (centres undefined)	.	.	.	.	.	-
CCOC(=O)c1c(C)[nH]c(C)c1S(=O)(=O)N(C)CC(=O)Nc1ccccc1	?	-	-	-	-	-
CC1CCCCN1CCNC(=O)c1ccc2c(=O)n(Cc3ccc(Cl)cc3)c(=S)[nH]c2c1 (centres undefined)	-	-	-	2.2µM	3.7µM	-
CCN(C(=O)CN1C(=O)S/C(=C\c2cccc(Cl)c2)C1=O)C1CCS(=O)(=O)C1 (centres undefined)	12µM	-	-	-	?	-
Oc1ccc2ccccc2c1C=NNc1ccccn1	.	-	.	3.2µM	.	.
COc1cc(Br)cc(/C=N/NC(=O)Cc2ccccc2)c1O	.	-	.	13µM	.	.
COc1cccc(OCC(=O)O/N=C(\N)c2ccc(OC)c(OC)c2)c1	6.6µM	-	-	?	-	-
Cc1ccc(NC(=O)CN2CCN(C3CCCCC3)C(=O)C2=O)cc1	.	.	.	.	.	-
COC(=O)Nc1ccc2ccc3c(NC(=O)OC)ccc4ccc1c2c43	.	-	.	13µM	.	.
Cc1cccc(N2C(=O)CSC23C(=O)N(CC(=O)NCc2ccccc2Cl)c2ccccc23)c1 (centres undefined)	.	.	.	.	.	-
COCCNc1nc(-c2ccccc2)nc2ccccc12	-	-	-	?	-	-
Cc1cccc(/C=N/NC(=O)c2ccc(NC(=O)c3ccc(Cl)cc3)cc2)n1	-	-	-	?	-	-
CC1CCN(S(=O)(=O)c2cccc(C(=O)NCc3ccco3)c2)CC1	-	-	-	-	-	-
COc1cc(NC(=O)Cn2ccn(Cc3ccccc3OC)c(=O)c2=O)cc(OC)c1	.	.	.	.	.	-
CN1CC(=O)Nc2cc(C(=O)O)ccc21	.	.	.	.	.	-
Cc1ccc(CN2CCCn3nc(C(=O)NCCc4ccccc4Cl)cc3C2=O)cc1	.	.	.	.	.	-
CC1CCc2cc(F)cc3c(O)c(C(=O)NCCN(C)C)c(=O)n1c23 (centres undefined)	9.28µM	-	-	-	-	-
CC1(C)CC(=O)c2cc(-c3nc(-c4ccc(Cl)cc4)cs3)c(=O)[nH]c2C1	.	.	.	.	.	-
O=C(Nc1ccccc1Cl)c1cc2c(-c3ccccc3)nn(-c3ccccc3)c2s1	.	.	.	.	.	-
NC1=C(Cl)C(=O)c2ccccc2C1=O	.	-	.	8.9µM	.	.
COc1cc(OC)cc(C(=O)NNC(=O)c2ccc(S(=O)(=O)N(C)c3ccccc3OC)cc2)c1	0.0828µM	-	-	-	-	-
COc1ccc(C(=O)NC(C)c2nc3ccccc3n2C)cc1OC (centres undefined)	-	-	-	-	-	-
CC1CN(CN2C(=O)c3ccccc3C2=O)CC(C)O1 (centres undefined)	-	-	5.6µM	-	-	-
CC(C)Cc1nc(Nc2ccccc2C#N)c2nnn(Cc3ccccc3)c2n1	?	-	-	15.8µM	?	-
COc1cc(Cl)c(C)cc1NC(C)C(=O)Nc1cc(C(F)(F)F)ccc1N1CCOCC1 (centres undefined)	0.066µM	?	-	-	0.15µM	-
CCc1nc(SCC(=O)NC2CC2)c2c(C)c(C)sc2n1	4.65µM	-	-	-	-	-
CCN(C(=O)CN(C)S(=O)(=O)c1ccc2c(c1)n(C)c(=O)c(=O)n2C)c1cccc(C)c1	.	.	.	.	.	-
O=C(C[n+]1cccc(CNC(=O)c2ccc(OC(F)F)cc2)c1)Nc1cc(C(F)(F)F)ccc1Cl	0.928µM	-	-	?	1.65µM	-
COc1ccc(NC(=O)C(=O)c2cn(CC(=O)N3CCCC3)c3ccccc23)cc1OC	?	-	-	?	-	?
O=C(NCc1ccccc1F)C1CCN(Cc2cc3ccccc3n2Cc2cccc(Cl)c2)CC1	.	.	.	.	.	-
